From PubChem BioAssay
HIV TAR-Tat – TAR RNA-Tat peptide displacers, HIV-1, primary screen, biochemical, FRET, FAM/TAMRA-labeled Tat; 100,000 compounds, 0.6% hits; AID 1259389, 2018; z-score (no concentration beside the values); HIV-1 TAR RNA, Tat peptide displacement FRET; active compounds read high; active = z-score of 3 or more in at least 2 runs
CDC25B CDK2 inh – primary biochemical HTRF screen for blockers of M-phase inducer phosphatase 2 binding to CDK2/cyclin A; P30305+P24941; 94,000 compounds, 0.72% hits; z-score (concentration not given with the values); HTRF CDC25B-CDK2/CyclinA binding, anti-His/anti-Flag; active compounds read high; in the data active = z-score above about 3.2
Active calls of the source: *; . = no result given. Compounds with a hit are over-represented: about 0.9% of the library has one in this group of screens.

SMILES	HIV TAR-Tat	CDC25B CDK2 inh
CC(=O)Nc1ncc2c(n1)CC(c1ccco1)CC2=O (stereo not given)	-0.17	3
O=C1c2ccccc2-c2onc3c(N4CCOCC4)cc(Nc4ccc5c(c4)OCCO5)c1c23	-6.2	1.7
Cc1ccc(OCCSc2nnc(-c3ccccc3)o2)cc1	-0.01	-0.3
O=C(Cc1cccs1)Nc1ccc2[nH]c(=O)[nH]c2c1	1.2	.
COc1cc(C)c(Cl)cc1S(=O)(=O)N1CCN(c2cc(N(C)C)nc(C)n2)CC1	0.82	-1.9
Cc1ccc(-c2nc(SCC(=O)Nc3ccc(C)c(C)c3)n3[nH]c(=O)cc3n2)cc1	19*	.
Cc1noc(/C=C/c2cccs2)c1S(=O)(=O)N1CCC(C(=O)Nc2nccs2)CC1	-0.43	-1.1
c1ccc(CN2CCn3c(nc4ccccc43)C2)cc1	0.68	-1.8
Cc1oc(-c2ccc(F)cc2)cc1-c1nn2c(-c3ccoc3C)nnc2s1	18*	1.8
Cc1ccccc1CNc1nc(N2CCN(CCO)CC2)nc2c1cnn2C	1.8	.
CCOC(=O)[C@@H]1Nc2ccc(C(=O)O)cc2[C@@H]2C=CC[C@H]12	17*	15*
COC(=O)CN1C(=O)COc2ccc(S(=O)(=O)NC(C)C)cc21	1.1	.
N#Cc1c(C(F)(F)F)cc(-c2ccccc2)nc1SCC(=O)Nc1ccc(C(N)=O)cc1	.	0.53
CCNc1cc(N2CCCC(C(=O)OCC)C2)c2noc3c2c1C(=O)c1ccccc1-3 (stereo not given)	1.8	-2
CC(C)c1ccc(NC(=O)NCCS(C)=O)cc1 (stereo not given)	0.73	1.2
COc1ccc(C2=NN3C(C2)c2cc(OC)ccc2OC3c2cccnc2)cc1 (stereo not given)	0.64	-0.39
CC(=O)Nc1ccc2nc3c(=O)[nH]c(=O)[nH]c3nc2c1	1.8	8*
O=c1c2c(nc3cc(-c4ccccc4)[nH]n13)CCCC2	.	1
Cc1ccc(NC(=O)CSc2nc(-c3ccc(Cl)cc3)nc3cc(=O)[nH]n23)cc1C	25	.
O=C1CCCc2c1cnn2-c1nc2ccccc2s1	0.45	-0.64
Cc1cc(Cl)ccc1OCc1cc(=O)n2nc(-c3ccco3)sc2n1	13*	1.4
COC(=O)c1ccc2c(c1)C1C=CCC1[C@@H](c1ccc(C(=O)O)cc1)N2 (stereo not given in full)	7.4*	-1.2
Cc1ccc(-c2ccccc2)n1-c1cccnc1	1.1	17*
COc1ccc(C2CC(c3ccccc3Cl)n3nnnc3N2)cc1 (stereo not given)	1.7	.
O=C1CC(C(=O)Nc2ccc(Cl)cc2)n2ncnc2N1 (stereo not given)	0.9	3.9*
SMILES	HIV TAR-Tat	CDC25B CDK2 inh
O=C(NCc1ccc2c(c1)OCO2)c1ccc2nc(-c3ccco3)c(-c3ccco3)nc2c1	60*	.
COc1ccc(Nc2nc3c4ccccc4n(C(C)=O)c3s2)cn1	0.35	14*
COc1ccc(-c2nc(=S)c3c([nH]2)Oc2ccccc2C3)cc1O	1.3	10*
Cc1ccc(-c2cnnc(-n3nc(C)c4c3NC(=O)CC4c3ccc(C(=O)O)cc3)n2)cc1 (stereo not given)	0.9	-0.92
Cc1ccc(S(=O)(=O)c2c[nH]c3c(F)cccc3c2=O)cc1F	0.31	-0.67
Cc1nc2ccccc2c2c1C(=O)N(CC1CCCO1)C2=O (stereo not given)	0.78	7.4*
COc1ccc2c3c([nH]c2c1)C(C)(C(=O)O)NCC3 (stereo not given)	-8.2	5.1
O=C(Nc1cccc(CN2CCCC2)c1)NC1COc2ccccc2C1 (stereo not given)	1	.
Cc1sc2c(c1C)CSC(C(=O)NCc1ccco1)=C2	3.6*	.
CN1CCc2c(sc3c2C(=O)NC(c2ccc(O)c(O)c2)N3)C1 (stereo not given)	13*	-0.12
CCSc1nc2ccc(NC(=O)c3sc4nc(-c5ccncc5)ccc4c3N)cc2s1	1.6	-0.72
CC1CCCN(c2cc(NCC(=O)O)c3c4c(onc24)-c2ccccc2C3=O)C1 (stereo not given)	-6	3*
C=C1c2c(Cl)ccc(O)c2C(O)=C2C(=O)[C@]3(O)C(O)=C(C(N)=O)C(=O)[C@@H](N(C)C)[C@@H]3[C@@H](O)[C@H]12	20*	.
CN1CCN(c2cc(NCCO)c3c4c(onc24)-c2ccccc2C3=O)CC1	9*	0.56
CC1=C(c2ccccc2)S(=O)(=O)N=C1Nc1ccccc1C	-0.55	-0.9
CCN(CC)S(=O)(=O)c1ccc2c(c1)N(CC(=O)NCCC(C)C)C(=O)CO2	.	-0.29
CCc1ccc(C2Nc3cccc4cccc(c34)N2)cc1	35*	-1.1
COc1ccc(-c2coc3cc(OCc4ccc(Br)cc4)cc(O)c3c2=O)cc1OC	-0.9	-0.86
CC(C)Nc1cc(N2CCCC2)c2noc3c2c1C(=O)c1ccccc1-3	-5	-1.7
COc1ccc(CCn2c(C)c3c(C)nn4cc(-c5ccc(C)o5)cc4c3c2C)cc1OC	35*	8
Oc1cc2c(cc1O)C1c3ccc(O)c(O)c3OCC1(O)C2 (stereo not given)	29*	.
O=C(NCc1ccncc1)c1nnc(Cc2ccc3c(c2)OCO3)o1	0.36	-0.18
CC(C)(C)c1nnc2sc(-c3ccco3)nn12	-0.36	-1.1
CN(Cc1ccco1)C(=O)C1CCC(CNS(=O)(=O)c2ccc3c(c2)CCCC(=O)N3)CC1 (stereo not given)	1.8	.
CCc1nnc(NC(=O)Nc2ccc(OC)cc2)s1	.	-2.5
SMILES	HIV TAR-Tat	CDC25B CDK2 inh
NC(=O)c1nc(-c2cccc(Cl)c2)nc2c1[nH]c(=O)n2C1CCCCC1	1.1	.
CCOC(=O)N1CCC(N[C@H]2CS(=O)(=O)C[C@@H]2S(=O)(=O)c2ccc(F)cc2)CC1	1.8	0.28
Cc1nn(-c2ccccc2)c(-n2cccc2)c1CNC(=O)Nc1ccccc1	0.21	-2.6
CCCS(=O)(=O)N1CCCc2ccc(NS(=O)(=O)c3ccc(OC)cc3OC)cc21	6*	.
CC(C)CNc1cc(N2CCOCC2)c2noc3c2c1C(=O)c1ccccc1-3	-3.7	9.2*
O=C(CCCn1c(=S)[nH]c2ccc(Br)cc2c1=O)NC1CCCC1	.	-6.6
COc1ccc(N2C(=O)c3cccnc3C2Nc2cc(Cl)c(OC)cc2OC)cc1 (stereo not given)	0.82	.
CCOC(=O)c1c(C)[nH]c(C)c1S(=O)(=O)Nc1cc(F)ccc1F	-1	.
Cc1ccc(-n2cc3c(=O)[nH]cnc3n2)cc1	3.7	0.28
Cc1nn2c(=O)cc(CSc3ccccc3NC(=O)c3ccco3)nc2s1	-0.08	.
CN1CSC2=C(C#N)C(c3ccccc3)CC(=O)N2C1 (stereo not given)	0.4	4.1
COc1ccccc1Cn1cc2c(-c3ccc(F)cc3)nnc-2c2cc3c(cc21)OCO3	2	0.03
CN(C)CCCNc1cc(N2CCN(C3CCCCC3)CC2)c2noc3c2c1C(=O)c1ccccc1-3	8.7*	-1.7
COc1ccc(C(=O)CSc2ccc(-c3cccs3)nn2)cc1	0.45	.
COCCNc1cc(N2CCN(c3ccccn3)CC2)c2noc3c2c1C(=O)c1ccccc1-3	-2.2	2.7
O=C(CN1C(=O)c2cccc3cccc1c23)NCc1ccccn1	0.42	-0.95
